Data reported in PubChem BioAssay AID485360 (National Center for Advancing Translational Sciences (NCATS), 2010).
About 1,500 (0.65%) of roughly 230,000 compounds were called active. Not shown: some 3% with an inconclusive outcome. Many of the other results were omitted from the sample, so actives are more common in it than they were. Values without a mark were called inactive. The call rests on the fitted dose curve; in most records, active means well fitted inhibition curve with a large enough effect; inconclusive means small, poorly fitted or top-dose-only effect; inactive means no such curve, though single readings can be large or run the other way.

These molecules were tested against Lethal(3)malignant brain tumor-like protein 1 (Homo sapiens) (UniProt Q9Y468) (assay: qHTS Assay for the Inhibitors of L3MBTL1). Details: AlphaScreen L3MBTL1–H3K9me1 peptide binding; series mostly up to 57.1 µM; activity, negative = inhibition: at the top concentration.
Chain of Lethal(3)malignant brain tumor-like protein 1 (Homo sapiens) (Q9Y468 whole entry, looked up): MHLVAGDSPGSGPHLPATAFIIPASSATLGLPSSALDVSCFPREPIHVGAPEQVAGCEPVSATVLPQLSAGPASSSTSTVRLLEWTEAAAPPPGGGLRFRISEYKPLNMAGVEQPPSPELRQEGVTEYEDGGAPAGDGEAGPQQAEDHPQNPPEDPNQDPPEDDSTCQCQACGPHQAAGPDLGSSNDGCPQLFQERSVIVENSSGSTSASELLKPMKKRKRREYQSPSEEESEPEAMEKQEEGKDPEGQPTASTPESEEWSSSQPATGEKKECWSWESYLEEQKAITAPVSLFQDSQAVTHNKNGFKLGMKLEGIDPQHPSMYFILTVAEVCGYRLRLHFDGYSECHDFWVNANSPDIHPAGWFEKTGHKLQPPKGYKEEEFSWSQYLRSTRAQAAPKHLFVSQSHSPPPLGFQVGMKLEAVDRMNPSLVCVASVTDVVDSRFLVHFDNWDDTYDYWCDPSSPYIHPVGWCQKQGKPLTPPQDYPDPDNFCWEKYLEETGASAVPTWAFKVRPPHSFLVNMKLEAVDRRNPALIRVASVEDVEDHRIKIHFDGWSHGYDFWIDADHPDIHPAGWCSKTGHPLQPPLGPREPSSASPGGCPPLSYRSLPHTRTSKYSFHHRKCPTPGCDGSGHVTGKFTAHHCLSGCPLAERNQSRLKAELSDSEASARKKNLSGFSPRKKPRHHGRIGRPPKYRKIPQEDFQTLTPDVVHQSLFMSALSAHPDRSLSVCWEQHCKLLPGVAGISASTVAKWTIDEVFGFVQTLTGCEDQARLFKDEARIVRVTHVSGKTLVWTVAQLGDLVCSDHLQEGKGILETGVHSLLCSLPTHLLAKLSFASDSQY
Outline: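 AlphaScreen assay: L3MBTL1 (50 nM final) was preincubated 30 min at room temperature with biotinylated H3(1-15)K9me1 peptide (75 nM final), then 30 min with library compounds; streptavidin donor and nickel chelate acceptor beads (10 ug/mL final) added, 30 min dark.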
Further: nearly all actives have a fitted effect of over 60% in size.
On the % scale 0 is the no-effect control and ±100 the full control effect; potency means the concentration at half of the fitted maximal effect.

Row | SMILES | activity, negative = inhibition | Potency
1 | CCN(CC(=O)NCc1ccc(F)cc1)S(=O)(=O)c1ccc(Cl)s1 | 11.7% | 
2 | COc1ccc2c(CC(=O)NNC(=O)c3ccccc3F)coc2c1 | 1.74% | 
3 | CC(OC(=O)c1ccc([N+](=O)[O-])cc1)C(=O)NCC1CCCCC1 (stereo not drawn) | 32.7% | 
4 | CCc1ccc(NC(=O)c2ccc(Cn3cc([N+](=O)[O-])cn3)cc2)cc1 | 7.42% | 
5 | CC(=O)N1c2ccc(S(=O)(=O)N3CCCC(C(=O)Nc4ccc(C)cc4C)C3)cc2CC1C (stereo not drawn) | -1.87% | 
6 | COc1ccc(NS(=O)(=O)c2ccc(C)c(C(=O)N(C)Cc3ccc(OC)cc3OC)c2)cc1 | -0.449% | 
7 | Oc1ccc(N=Cc2sc3ccccc3c2Cl)cc1 |  | 31.6 µM (active)
8 | O=C(NCCC1CCCCN1S(=O)(=O)c1ccccc1)C(=O)NCC1CCCO1 (stereo not drawn) | 2.06% | 
9 | Cc1nc2ccccc2nc1N/N=C/c1ccc(O)cc1O |  | 14.1 µM (active)
10 | Cc1sc2ncnc(N3CCC(C(=O)NNC(=O)c4ccc(F)cc4)CC3)c2c1C | 4.79% | 
11 | Cc1ccc(/C([O-])=C(/C(=S)NCc2ccco2)[n+]2ccccc2)cc1[N+](=O)[O-] |  | 10 µM (active)
12 | CC1CCCN(C(=O)c2cc(-c3ccco3)nc3ccccc23)C1 (stereo not drawn) | -0.376% | 
13 | CCCCCC(=O)N1CCN(S(=O)(=O)c2ccc3c(c2)OCCCO3)CC1 | 4.12% | 
14 | CC(=O)c1c(C)n(-c2ccc(C)cc2)c2ccc(O)cc12 | 0.558% | 
15 | C[C@H](NC(=O)c1nc[nH]c1C(=O)NCC(=O)OC(C)(C)C)c1ccccc1 | 39.2% | 
16 | Cc1nn(Cc2ccccc2)c(C)c1C(=O)N1CCN(CC(=O)Nc2ccccc2Cl)CC1 | 4.62% | 
17 | Cc1ccc(S(=O)(=O)CCC(=O)OCC(=O)NCCc2ccc(S(N)(=O)=O)cc2)cc1 | 31.3% | 
18 | COc1ccc(C(=O)COC(=O)C(O)c2ccccc2)c(OC)c1 (stereo not drawn) | -0.868% | 
19 | c1ccc(NCc2cccc3ccccc23)nc1 | 25.5% | 
20 | COc1ccc(OCCCC(=O)Nc2cccc(S(=O)(=O)N3CCCCCC3)c2)cc1 | -10.2% | 
21 | O=c1[nH]c(SCc2ccccc2)nnc1-c1ccccc1 | 47.2% | 
22 | Cc1ccc2c(c1)C1CN(C)CCC1N2S(=O)(=O)c1cccc(F)c1 (stereo not drawn) | -0.876% | 
23 | CN(C)C(=O)CCc1ccc2c3c([nH]c2c1)[C@]1(C)[C@@H](C(=O)N2CCCCC2)C[C@H](CC(=O)NCCC2=CCCCC2)C(=O)N1CC3 | -2.71% | 
24 | c1ccc(CSc2nnc(-c3ccco3)c(-c3ccco3)n2)cc1 |  | 7.94 µM (active)
25 | Cc1cc(C(=O)N/N=C/c2cc([N+](=O)[O-])cc(C)c2O)n[nH]1 |  | 22.4 µM (active)
26 | CC(C)(C)NS(=O)(=O)NC(=O)C1=C(N2CCCC2)COC1=O | 1.12% | 
27 | COc1ccc(CCNC(=O)COC(=O)c2cnc(Cl)c(Cl)c2)cc1 | -1.86% | 

Row | SMILES | activity, negative = inhibition | Potency
28 | O=C(CSc1nnc(COc2ccc(Cl)cc2)n1Cc1ccco1)N1CCNC1=O | -3.91% | 
29 | O=C1N/C(=C/c2cccn2-c2ccccc2)C(=O)N1c1cccc(Cl)c1 | 6.45% | 
30 | COc1cc(OC)cc(C(=O)OCC(=O)Nc2ccc(F)cc2F)c1 | 1.96% | 
31 | CCN(CC(=O)Nc1ccccc1C(F)(F)F)C(=O)C1CCN(C(=O)Nc2ccccc2)CC1 | -3.3% | 
32 | CCCCN1C(=O)C(C)=C(C)C1OCCc1ccc(OC)c(OC)c1 (stereo not drawn) | 0.955% [at 2.29 µM] | 
33 | O=c1[nH]c(N2CCOCC2)nc2ccccc12 | 6.39% | 
34 | NC(=O)c1ccc(Nc2ccc3nonc3c2[N+](=O)[O-])cc1 | 2.69% | 
35 | CC(C)Oc1ccc(S(=O)(=O)N2CCOCC2)cc1NC(=O)C1CCCC1 | -1.04% | 
36 | O=C(NNS(=O)(=O)c1ccc(F)cc1)c1ccc([N+](=O)[O-])cc1Cl | 1.2% | 
37 | CN(CC(=O)O)C(=O)c1ccccc1 | 1.31% | 
38 | Cc1c(NS(=O)(=O)c2ccc(NC3CCCC3)c([N+](=O)[O-])c2)c(=O)n(-c2ccccc2)n1C | -7.18% | 
39 | Cc1cc(C=O)c(C)n1-c1ccc(NC2CCCCC2)c([N+](=O)[O-])c1 |  | 15.8 µM (active)
40 | O=[N+]([O-])c1cccc(/C([O-])=C(/C(=S)Nc2ccccc2F)[n+]2ccccc2)c1 | -10.3% | 
41 | CC1CCCCC1NCC(=O)Nc1ccccc1C(=O)Nc1ccccc1 (stereo not drawn) | 11.2% | 
42 | Cc1ccccc1Nc1nc(N)nc(CSc2ccccc2)n1 | -6.78% | 
43 | Cc1cc([N+](=O)[O-])ccc1NC(=O)c1ccc(NC(=O)C(C)C)cc1 | -0.242% [at 11.4 µM] | 
44 | C1=C(N2CCOCC2)/C(=C/c2nc3ccccc3[nH]2)CC1 |  | 25.1 µM (active)
45 | O=C(COC(=O)CSc1ccccc1)Nc1ccc(F)cc1F | 5.2% | 
46 | CCCNC(=O)CCn1cc(-c2ccc(OC)cc2)nc1CCN | -8.13% | 
47 | CC(Sc1ccccc1F)C(=O)Nc1cccc(S(=O)(=O)N2CCOCC2)c1 (stereo not drawn) | 4.02% | 
48 | Cc1cc([N+](=O)[O-])ccc1NC1CCCC1 | -12.3% | 
49 | COc1ccc(S(=O)(=O)N2CCOC23CCN(S(=O)(=O)c2ccc([N+](=O)[O-])cc2)CC3)cc1 | -11% | 
50 | CC(C)c1ccc(Nc2ncccc2C#N)cc1 | 20.4% | 
51 | O=C(Cc1ccc(S(=O)(=O)N2CCOCC2)s1)N1CCN(c2ccc(C(F)(F)F)cc2[N+](=O)[O-])CC1 | -6.57% | 
52 | CCOc1ccccc1/C=c1\sc2nc(-c3ccco3)nn2c1=O |  | 15.8 µM (active)
53 | COc1ccc(Cc2nnc(NC(=O)Cc3cccs3)s2)cc1 |  | 4.47 µM (active)
